NPC1 promoter act: NPC1 promoter activation; Huh7 NPC1 promoter luciferase reporter, 24 h; Potency, µM (highest dose often 9.22 µM), for the others: top-dose activation, actives largely listed as activators; 2.4% of 320,000 active; further: % of control where 0% means no effect; nearly all actives have a fitted effect of over 60% in size
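NPC1 promoter–luciferase Huh7 cells; 24 h compound; luminescence.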
SMN2 splice enh: enhancers of SMN2 splice variant expression. Potency, µM (titrated, usually from 46.1 µM), for the others: top-dose activity change, positive = activation, most hits filed as activators. AID 1458. 2.8% of 210,000 active. HEK293 SMN2-luciferase splicing reporter, luminescence, 30-36 h; further: % of control where 0% means no effect; nearly all actives have a fitted effect of over 55% in size
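HEK293 cells carry an SMN2 […]–luciferase reporter in which exon 7 inclusion puts luciferase in frame. Cells were plated 10-12 h before compound addition, then incubated 30-36 h at 37C. ONE-Glo luminescence was read; sodium butyrate at 4.5 mM final served as control.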
ELG1 genotox: genotoxicity induction in ELG1-luciferase HEK293T cells | HEK293T ELG1-luciferase reporter, luminescence, 16 h | Potency, µM (top dose mostly 46 µM), inactives show at the highest dose activity change, positive = activation, usual class: activators | 1.3% of 330,000 active | AID 504466; further: % of control where 0% means no effect; nearly all actives have a fitted effect of over 60% in size
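16 hr compound incubation (37 °C, 5% CO2) of HEK293T cells carrying luciferase-tagged ELG1; luciferase then measured by ONE-Glo luminescence after 30 min at RT.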
Rab9 prom act: Rab9 promoter activation; Huh7 Rab9 promoter-luciferase reporter, luminescence, 24 h; Potency, µM (highest dose often 9.22 µM), without a hit: at the top dose activation, negative = inhibition, hits mostly activators; 2.8% of 320,000 active; AID 485297; further: % of control where 0% means no effect; nearly all actives have a fitted effect of over 60% in size
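Luciferase signal after 10 min detection reagent at ambient indicates Rab9 promoter upregulation; stably transfected Huh7 cells were treated 24 h with compound in DMSO at 37 °C, 5% CO2.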
ELG1 repair inh: ELG1-dependent DNA repair inhibition; HEK293T ELG1-luciferase reporter, luminescence, 16 h; DNA damage induced by 5-fluorouridine; Potency, µM (highest dose often 46.1 µM), for the others: at the highest dose activity change, negative = inhibition, usual class: inhibitors; 2.3% of 330,000 active; AID 504467; further: on the % scale 0 is the no-effect control and ±100 the full control effect; nearly all actives have a fitted effect of over 55% in size
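5-Fluorouridine DNA damage + compound/DMSO, 2,000 cells/well, 16 h, 37 °C/5% CO2. ONE-Glo, 30 min RT, luminescence. Readout = decrease in reporter signal.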
FLuc modulator: inhibits or activates purified firefly luciferase, miR-21 counter-screen | purified FLuc, Km substrates, luminescence inhibition | P08659 | Potency, µM (doses to about 57.5 µM), without a hit: at the highest dose activity change, negative = inhibition, most hits filed as inhibitors | 6.9% of 360,000 active;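 further: plate controls were vehicle for no effect and reference inhibitor for full effect; nearly all actives have a fitted effect of over 55% in size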
Target sequence (P08659 whole entry, looked up): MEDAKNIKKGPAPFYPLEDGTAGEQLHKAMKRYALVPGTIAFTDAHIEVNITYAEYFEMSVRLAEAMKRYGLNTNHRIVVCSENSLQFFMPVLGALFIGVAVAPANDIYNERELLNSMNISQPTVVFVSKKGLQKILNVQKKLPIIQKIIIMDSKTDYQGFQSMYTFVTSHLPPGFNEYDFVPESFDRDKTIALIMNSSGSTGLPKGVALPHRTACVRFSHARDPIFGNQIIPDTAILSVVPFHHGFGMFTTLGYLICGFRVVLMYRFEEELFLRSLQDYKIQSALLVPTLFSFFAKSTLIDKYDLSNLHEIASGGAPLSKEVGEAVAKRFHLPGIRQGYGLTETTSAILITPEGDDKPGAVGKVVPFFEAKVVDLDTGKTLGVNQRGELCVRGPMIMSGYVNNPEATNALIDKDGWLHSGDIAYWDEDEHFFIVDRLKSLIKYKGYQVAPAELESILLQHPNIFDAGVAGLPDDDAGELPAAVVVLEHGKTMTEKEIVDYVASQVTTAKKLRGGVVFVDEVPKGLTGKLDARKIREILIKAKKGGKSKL
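Biochemical qHTS of compounds, final roughly 60 µM downward over six points, against 10 nM purified firefly luciferase using Km concentrations of substrates (10 uM D-luciferin, 10 uM ATP) in Tris acetate pH 7.5 buffer; luminescence output.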
Numbers without * were called inactive; ? = inconclusive; . = no result shown; [ ] = another dose, or the depositor's remark. This is a sample that favours compounds with a hit; in the whole collection about 9.4% have one here. The call rests on the fitted dose curve; in most records, active means well fitted curve in the direction sought with a large enough effect; inconclusive means small, poorly fitted or top-dose-only effect, or another doubt; inactive means no such curve, though single readings can be large; an effect the other way counts as inactive or inconclusive. Potency means the concentration at half of the fitted maximal effect.

SMILES	NPC1 promoter act	SMN2 splice enh	ELG1 genotox	Rab9 prom act	ELG1 repair inh	FLuc modulator
COc1ccc(CNC(=O)CCc2nnc3n(CC(C)C)c(=O)c4ccccc4n23)cc1	.	1%	.	.	.	-4%
CNCc1ccccc1OCc1ccc(F)cc1	-4%	-23%	-6%	-4%	13%	-1%
O=C(Cc1cccs1)Nc1ccc(-c2nnc(-c3ccco3)o2)cc1	26%	14%	?	?	13%	3%
COc1cc(CN(C)C(C)C(=O)Nc2ccc([N+](=O)[O-])cc2Cl)ccc1OC(F)F (centres undefined)	1%	.	-2%	-7%	16µM*	0%
Cc1cccc(C)c1OCC(=O)Nn1c(COc2ccccc2)nc2ccccc2c1=O	-2%	-12%	0%	-1%	?	?
CN1CCN(S(=O)(=O)c2ccc(-c3noc(C4CCN(S(C)(=O)=O)CC4)n3)cc2)CC1	2%	?	1%	2%	-2%	-1%
COc1ccc(-c2cc(C(=O)OCc3ccccn3)c3ccccc3n2)cc1	11%	.	-3%	16%	?	6.7µM*
Cn1cc(Br)c(C(=O)N/N=C/c2cccc(OC3CSC3)c2)n1	0%	6%	8%	13%	?	19µM*
COc1ccc(CN(Cc2ccco2)C(=O)COc2ccccc2OC)cc1	.	-28%	.	.	.	-20%
Cc1cc(C(=O)COC(=O)c2cccc(O)c2)c(C)n1C1CC1	?	.	?	?	?	0.27µM*
CCn1c(=O)c([N+](=O)[O-])c(N2CCN(Cc3ccc4c(c3)OCO4)CC2)c2ccccc21	0%	.	-14%	-1%	15µM*	0%
CCc1nn(-c2ccccc2)c2nc(-c3cccc(OC)c3)c3cc(OC)c(OC)cc3c12	.	8%	.	.	.	2%
COc1ccccc1/C=N/Nc1cc(C)nc(N2CCOCC2)n1	4%	.	-3%	0%	1%	13µM*
NS(=O)(=O)c1ccc(NC(=O)c2ccc(S(=O)(=O)N3CCOCC3)o2)cc1	-2%	.	-5%	-5%	12%	2%
COc1cc(C(=O)NCc2ccncc2)cc(OC)c1OC	-1%	.	4%	-1%	?	1%
C/C(=N\NC(=O)c1ccc(Br)cc1)c1cccc(NC(=O)c2cccnc2)c1	15%	?	0%	21%	-4%	12µM*
CC(=O)NNc1ncnc2c1cnn2-c1ccccc1	-4%	7%	8%	0%	-7%	-5%
COc1ccc(C(C)C(=O)c2ccc(O)cc2O)cc1 (centres undefined)	.	-9%	.	.	.	.
Cc1ccn2cc(-c3ccc(NS(=O)(=O)c4ccccc4)cc3)nc2c1	5%	-18%	3%	12%	6%	?
CCOc1ccc(C(=S)NC2CCCCC2)cc1OCC	1%	.	-1%	2%	5%	?
Cc1oc(-c2ccc3c(c2)OCCO3)cc1C(=O)NC(Cc1ccccc1)C(=O)O (centres undefined)	-1%	.	6%	10%	?	15µM*
Cc1nc(NCc2ccccc2)c2nc(-c3ccccc3)n(C(C)CN(C)C)c2n1 (centres undefined)	.	-2%	.	.	.	.
CCOc1ccc(C(=O)NC(=S)Nc2ccccn2)cc1[N+](=O)[O-]	-2%	-68%	0%	?	?	-6%
COc1ccc(-c2nc3nc(C)cc(C)n3n2)cc1	?	13µM*	?	?	?	11µM*
COc1ccccc1C(=O)OCc1cc(=O)n2c(C)csc2n1	.	.	.	.	.	19µM*
SMILES	NPC1 promoter act	SMN2 splice enh	ELG1 genotox	Rab9 prom act	ELG1 repair inh	FLuc modulator
O=C(N[C@@H](Cc1c[nH]c2ccccc12)C(=O)O)c1ccccc1Cl	-1%	.	1%	-7%	-1%	-18%
O=C1C(c2ccc(F)cc2)N(CCc2ccccc2)C(=O)CN1C1CCCCCC1 (centres undefined)	.	.	.	.	.	-7%
COc1ccc(C(=S)Nc2ccc(N(C)C)cc2)cc1	3.2µM*	11µM*	?	2.8µM*	?	1.5µM*
Cc1cc(/C=c2\sc3nc4ccccc4n3c2=O)c(C)n1-c1ccc(C(=O)O)cc1	?	-22%	5%	16%	?	15µM*
COc1ccc(CCNC(=O)C2CC(c3cccc([N+](=O)[O-])c3)=NO2)cc1 (centres undefined)	?	?	18%	?	?	15µM*
CC(=O)c1cccc(OCc2cc(C(=O)NCc3nc(C)c(C)s3)no2)c1	?	.	?	?	?	17µM*
COc1ccc(-c2noc(CCC(=O)Nc3ccc4c(c3)OCCO4)n2)cc1	0%	-18%	15%	1%	-4%	17µM*
Oc1ccc(-c2cn3c(n2)SCC3)cc1	10%	9%	17%	4%	?	?
CCN1CCN(C(=O)c2c(C)nn(-c3ccc(F)cc3)c2-n2cccc2)CC1	.	.	.	.	.	-5%
O=C(NC1CCCCC1)c1ccc(CSc2nc3cccnc3n2Cc2ccccc2F)cc1	.	.	.	.	.	-16%
Cc1ccc2nc(-c3ccc(N)cc3)sc2c1S(=O)(=O)O	.	14µM*	.	.	.	.
N#CC1=C(N)N2C(=C(C#N)C1c1ccc(Br)cc1)Nc1ccccc12 (centres undefined)	-13%	.	-10%	-28%	2.9µM*	1%
Nc1c(C(=O)Nc2nc3ccccc3s2)sc2nc(-c3cccs3)ccc12	?	?	?	?	?	2.4µM*
CC(C)c1ccc(OCc2ccc(C(=O)NN3CCN(C)CC3)o2)cc1	2.2µM*	14µM*	?	2.5µM*	?	?
Cc1ccc(N=Nc2c(=O)[nH]n3c(C)cc(C)nc23)cc1	1%	-24%	2%	0%	10%	-2%
Cc1ccc2nc(SCc3nc4c(cnn4-c4ccccc4)c(=O)[nH]3)[nH]c2c1	-19%	-87%	-5%	-38%	-6%	?
COc1ccc(C)cc1-n1nnc(-c2nc(-c3ccccc3Cl)no2)c1N	.	.	.	.	.	-17%
COc1ccc(S(=O)(=O)c2c(Nc3c(C)cccc3C)sc(C(=O)c3ccc(F)cc3)c2N)cc1	.	.	.	.	.	-3%
CCCc1nnc(-c2cc(OC)c(OC)c(OC)c2)o1	1%	?	6%	-1%	2%	1%
CC(=O)Nc1cccc(-c2cn3ccc(C)cc3n2)c1	3.2µM*	.	?	1.6µM*	?	4.3µM*
O=C(Cc1ccccc1)Nc1ccc(C(=O)NCc2ccccc2)cc1	-3%	.	4%	0%	2%	-1%
FC(F)Oc1ccccc1/C=N/Nc1nc2ccccc2o1	?	.	19%	4µM*	?	?
O=C(Cc1ccccc1)Nc1cccc([N+](=O)[O-])c1	-4%	-23%	0%	-2%	5%	2%
CC(C)c1nc2ccc(C(=O)NCc3ccc(F)cc3)cc2o1	.	.	.	.	.	2%
